According to PubChem BioAssay AID1159580 (chemical genetic matrix, 2015):
Screen size: about 5,500 compounds; about 2,000 (36%) were called active. Another 18% or so got no clear call; they are omitted. The list shows a part of the results. Unmarked numbers belong to inactive results. Cut-off read from the data, not from the text of the source: active = normalized growth mostly below about 0.91 (no sharp cut-off); inconclusive = no clear call, values can overlap the other calls; inactive = mostly above about 0.92.

Experiment: chemical genetic growth profiling, strain panel (AID 1159580);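 note: tested at 20 µM; growth read once vehicle control cultures reached saturation at 30 °C; 1 = growth at the plate median or of vehicle wells; lower values mean less growth of the strain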
Details: growth OD

Q: Which results are given for `O=[N+]([O-])O[C@H]1CO[C@H]2[C@@H]1OC[C@H]2O[N+](=O)[O-]`?
A: normalized growth (S. cerevisiae deletion strains, locus YJR043C, strain POL32, active compounds read low): 1.02; normalized growth (S. cerevisiae deletion strains, locus YJR066W, strain TOR1, active compounds read low): 0.946; normalized growth (S. cerevisiae deletion strains, locus YKL009W, strain mrt4, active compounds read low): 1.03; normalized growth (S. cerevisiae deletion strains, locus YKL068W, active compounds read low): 1.01; normalized growth (S. cerevisiae deletion strains, locus YKL085W, strain MDH1 (second series), active compounds read low): 1.01; normalized growth (S. cerevisiae deletion strains, locus YKL085W, strain MDH1, active compounds read low): 1.01; normalized growth (S. cerevisiae deletion strains, locus YKL160W, strain elf1, active compounds read low): 0.98; normalized growth (S. cerevisiae deletion strains, locus YKL190W, strain CNB1, active compounds read low): 1.02; normalized growth (S. cerevisiae deletion strains, locus YKR001C, strain vps1, active compounds read low): 1.02; normalized growth (S. cerevisiae deletion strains, locus YKR026C, strain gcn3, active compounds read low): 0.993; normalized growth (S. cerevisiae deletion strains, locus YKR091W, strain srl3, active compounds read low): 0.993; normalized growth (S. cerevisiae deletion strains, locus YLL001W, strain dnm1, active compounds read low): 0.971; normalized growth (S. cerevisiae deletion strains, locus YLL026W, active compounds read low): 1; normalized growth (S. cerevisiae deletion strains, locus YLL041C, strain sdh2, active compounds read low): 0.998; normalized growth (S. cerevisiae deletion strains, locus YLR027C, strain aat2, active compounds read low): 1.01; normalized growth (S. cerevisiae deletion strains, locus YLR039C, strain RIC1, active compounds read low): 1.05; normalized growth (S. cerevisiae deletion strains, locus YLR058C, strain SHM2, active compounds read low): 1.01; normalized growth (S. cerevisiae deletion strains, locus YLR102C, strain apc9, active compounds read low): 1.01; normalized growth (S. cerevisiae deletion strains, locus YLR113W, strain HOG1, active compounds read low): 0.926; normalized growth (S. cerevisiae deletion strains, locus YLR221C, strain rsa3, active compounds read low): 0.995; normalized growth (S. cerevisiae deletion strains, locus YLR258W, strain gsy2, active compounds read low): 0.995; normalized growth (S. cerevisiae deletion strains, locus YLR262C, strain YPT6 (second series), active compounds read low): 1; normalized growth (S. cerevisiae deletion strains, locus YLR262C, strain YPT6, active compounds read low): 1.02; normalized growth (S. cerevisiae deletion strains, locus YLR268W, strain sec22, active compounds read low): 1.04; normalized growth (S. cerevisiae deletion strains, locus YLR320W, strain mms22, active compounds read low): 0.979; normalized growth (S. cerevisiae deletion strains, locus YLR330W, strain CHS5, active compounds read low): 1.01; normalized growth (S. cerevisiae deletion strains, locus YLR342W, strain FKS1 (second series), active compounds read low): 1.04; normalized growth (S. cerevisiae deletion strains, locus YLR342W, strain FKS1, active compounds read low): 0.995; normalized growth (S. cerevisiae deletion strains, locus YLR357W, strain rsc2, active compounds read low): 0.983; normalized growth (S. cerevisiae deletion strains, locus YLR370C, strain arc18, active compounds read low): 0.992; normalized growth (S. cerevisiae deletion strains, locus YLR371W, strain rom2, active compounds read low): 1; normalized growth (S. cerevisiae deletion strains, locus YLR384C, strain iki3, active compounds read low): 0.981; normalized growth (S. cerevisiae deletion strains, locus YLR418C, strain cdc73, active compounds read low): 1.09; normalized growth (S. cerevisiae deletion strains, locus YML016C, strain PPZ1, active compounds read low): 1.01; normalized growth (S. cerevisiae deletion strains, locus YML032C, strain rad52, active compounds read low): 1.03; normalized growth (S. cerevisiae deletion strains, locus YML120C, strain ndi1, active compounds read low): 0.966; normalized growth (S. cerevisiae deletion strains, locus YML124C, strain tub3, active compounds read low): 1.02; normalized growth (S. cerevisiae deletion strains, locus YMR058W, strain fet3, active compounds read low): 1; normalized growth (S. cerevisiae deletion strains, locus YMR078C, strain ctf18, active compounds read low): 1.02; normalized growth (S. cerevisiae deletion strains, locus YMR125W, strain sto1, active compounds read low): 0.996; normalized growth (S. cerevisiae deletion strains, locus YMR129W, active compounds read low): 0.988; normalized growth (S. cerevisiae deletion strains, locus YMR205C, strain PFK2, active compounds read low): 0.963; normalized growth (S. cerevisiae deletion strains, locus YMR223W, strain ubp8, active compounds read low): 1.05; normalized growth (S. cerevisiae deletion strains, locus YMR231W, strain pep5, active compounds read low): 1; normalized growth (S. cerevisiae deletion strains, locus YMR307W, strain GAS1, active compounds read low): 1.05; normalized growth (S. cerevisiae deletion strains, locus YNL067W, strain RPL9B, active compounds read low): 1.01; normalized growth (S. cerevisiae deletion strains, locus YNL071W, strain lat1, active compounds read low): 0.996; normalized growth (S. cerevisiae deletion strains, locus YNL128W, strain TEP1, active compounds read low): 1.03; normalized growth (S. cerevisiae deletion strains, locus YNL183C, strain NPR1, active compounds read low): 0.955; normalized growth (S. cerevisiae deletion strains, locus YNL209W, strain ssb2, active compounds read low): 0.994; normalized growth (S. cerevisiae deletion strains, locus YNL233W, strain BNI4, active compounds read low): 1.01; normalized growth (S. cerevisiae deletion strains, locus YNL248C, strain rpa49, active compounds read low): 1.01; normalized growth (S. cerevisiae deletion strains, locus YNL250W, strain rad50, active compounds read low): 1.05; normalized growth (S. cerevisiae deletion strains, locus YNL271C, strain bni1, active compounds read low): 1.01; normalized growth (S. cerevisiae deletion strains, locus YNL298W, strain CLA4, active compounds read low): 1.03; normalized growth (S. cerevisiae deletion strains, locus YNL307C, strain MCK1, active compounds read low): 1.02; normalized growth (S. cerevisiae deletion strains, locus YNL322C, strain KRE1 (second series), active compounds read low): 0.979; normalized growth (S. cerevisiae deletion strains, locus YNR049C, strain mso1, active compounds read low): 0.981; normalized growth (S. cerevisiae deletion strains, locus YNR052C, strain pop2, active compounds read low): 1.02; normalized growth (S. cerevisiae deletion strains, locus YOL006C, strain TOP1, active compounds read low): 1.01; normalized growth (S. cerevisiae deletion strains, locus YOL012C, strain htz1): 1.04; normalized growth (S. cerevisiae deletion strains, locus YOL147C, strain pex11, active compounds read low): 1.02; normalized growth (S. cerevisiae deletion strains, locus YOR001W, strain rrp6, active compounds read low): 1.01; normalized growth (S. cerevisiae deletion strains, locus YOR061W, strain CKA2, active compounds read low): 1.01; normalized growth (S. cerevisiae deletion strains, locus YOR069W, strain VPS5, active compounds read low): 1.01; normalized growth (S. cerevisiae deletion strains, locus YOR070C, strain gyp1, active compounds read low): 1; normalized growth (S. cerevisiae deletion strains, locus YOR080W, strain dia2, active compounds read low): 0.994; normalized growth (S. cerevisiae deletion strains, locus YOR083W, strain WHI5, active compounds read low): 0.977; normalized growth (S. cerevisiae deletion strains, locus YOR106W, strain vam3, active compounds read low): 1; normalized growth (S. cerevisiae deletion strains, locus YOR136W, strain idh2, active compounds read low): 1.02; normalized growth (S. cerevisiae deletion strains, locus YOR144C, strain elg1, active compounds read low): 1.02; normalized growth (S. cerevisiae deletion strains, locus YOR184W, strain ser1, active compounds read low): 1.03; normalized growth (S. cerevisiae deletion strains, locus YOR231W, strain MKK1, active compounds read low): 0.837 (active); normalized growth (S. cerevisiae deletion strains, locus YOR265W, strain rbl2, active compounds read low): 0.994; normalized growth (S. cerevisiae deletion strains, locus YOR270C, strain vph1, active compounds read low): 1.02; normalized growth (S. cerevisiae deletion strains, locus YOR290C, strain snf2, active compounds read low): 0.939; normalized growth (S. cerevisiae deletion strains, locus YOR316C, strain cot1, active compounds read low): 1.01; normalized growth (S. cerevisiae deletion strains, locus YPL051W, strain arl3, active compounds read low): 0.985; normalized growth (S. cerevisiae deletion strains, locus YPL078C, strain atp4, active compounds read low): 0.979; normalized growth (S. cerevisiae deletion strains, locus YPL106C, strain sse1, active compounds read low): 0.949; normalized growth (S. cerevisiae deletion strains, locus YPL240C, strain hsp82, active compounds read low): 1; normalized growth (S. cerevisiae deletion strains, locus YPL256C, strain CLN2, active compounds read low): 0.938; normalized growth (S. cerevisiae deletion strains, locus YPR119W, strain clb2, active compounds read low): 1.02; normalized growth (S. cerevisiae deletion strains, locus YPR141C, strain kar3, active compounds read low): 1.02; normalized growth (S. cerevisiae deletion strains, locus YPR163C, strain tif3, active compounds read low): 1.01; normalized growth (S. cerevisiae deletion strains, locus YPR167C, strain met16, active compounds read low): 1.02; normalized growth (S. cerevisiae deletion strains, strain wtn01, active compounds read low): 1.05; normalized growth (S. cerevisiae strains, strain wild type, active compounds read low): 1.02
